12-LOX inh: Primary qHTS assay for inhibitors of human arachidonate 12S-lipoxygenase (ALOX12): Round 2 | purified 12hLO, xylenol orange hydroperoxide absorbance | Potency, µM (titrated, usually from 108 µM), without a hit: top-dose activity change, negative = inhibition, actives largely listed as inhibitors | 1.1% of 580,000 active | AID 1671190, 2021
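Hydroperoxide product was detected by ferrous iron/xylenol orange as the 573 to 405 nm absorbance ratio. Arachidonic acid at 40 uM (final) was turned over for 30 min at room temperature by 150 nM human 12hLO, pH 7.0 Hepes buffer, after 15 min compound preincubation.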
TDP1 cell noCPT: qHTS for Inhibitors of human tyrosyl-DNA phosphodiesterase 1 (TDP1): qHTS in cells in absence of CPT; DT40 Tdp1-/- hTDP1 cells, no CPT, ATP luminescence, 48 h; Potency, µM (doses to about 46.2 µM), inactives show at the top dose activity change, negative = growth inhibition, hits mostly inhibitors; 15% of 420,000 active; also: nearly all actives have a fitted effect of over 55% in size
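Luminescent ATP content (CellTiter-Glo) served as the growth readout. Knockout chicken DT40 cells expressing human TDP1 were exposed to compounds without camptothecin for a minimum 48 hr at 37 °C.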
VP16 counter: VP16 counterscreen qHTS for inhibitors of ROR gamma transcriptional activity | Drosophila S2 Gal4-VP16 UAS-luciferase, luminescence, 20 h | Potency, µM (titrated, usually from 53.6 µM), for inactives: top-dose activity, negative = inhibition, hits mostly inhibitors | 3.5% of 310,000 active;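 also: Gal4-VP16 expression switched on by copper sulfate through the metallothionein promoter; nearly all actives have a fitted effect of over 50% in size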
ELG1 DNA repair: qHTS screen for small molecules that inhibit ELG1-dependent DNA repair in human embryonic kidney (HEK293T) cells expressing luciferase-tagged ELG1; HEK293T ELG1-luciferase reporter, luminescence, 16 h; DNA damage induced by 5-fluorouridine; Potency, µM (doses to about 46.1 µM), for the others: at the top dose activity change, negative = inhibition, usual class: inhibitors; 2.3% of 330,000 active; also: nearly all actives have a fitted effect of over 55% in size
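Reporter activity after DNA damage by 5-fluorouridine is monitored. Compound-treated cells incubate 16 hr at 37 °C, then ONE-Glo is added for 30 min before luminescence reading.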
TDP1 cell CPT: qHTS for Inhibitors of human tyrosyl-DNA phosphodiesterase 1 (TDP1): qHTS in cells in presence of CPT; chicken DT40 Tdp1-/-;hTDP1 cells + 20 nM CPT, ATP luminescence, 48 h; Potency, µM (top dose mostly 46.2 µM), for the others: top-dose activity change, negative = growth inhibition, actives largely listed as inhibitors; 12% of 420,000 active; AID 686979, 2013; also: nearly all actives have a fitted effect of over 55% in size
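Chicken DT40 Tdp1-/- cells stably complemented with human TDP1 were seeded at 400 cells/well in medium containing 20 nM camptothecin, exposed to pin-transferred compounds, and grown at 37 °C for at least 48 hr. Viability was read as ATP luminescence.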
RORg inh: qHTS for inhibitors of ROR gamma transcriptional activity. Nuclear receptor ROR-gamma (Mus musculus), P51450. Drosophila S2 Gal4-RORgamma UAS-luciferase reporter, 20 h. Potency, µM (highest dose often 53.6 µM), without a hit: at the top dose activity change, negative = inhibition, hits mostly inhibitors. 5.4% of 310,000 active. AID 2551, 2010; also: nearly all actives have a fitted effect of over 60% in size
Target sequence (P51450 whole entry, looked up, the tested form may be a part): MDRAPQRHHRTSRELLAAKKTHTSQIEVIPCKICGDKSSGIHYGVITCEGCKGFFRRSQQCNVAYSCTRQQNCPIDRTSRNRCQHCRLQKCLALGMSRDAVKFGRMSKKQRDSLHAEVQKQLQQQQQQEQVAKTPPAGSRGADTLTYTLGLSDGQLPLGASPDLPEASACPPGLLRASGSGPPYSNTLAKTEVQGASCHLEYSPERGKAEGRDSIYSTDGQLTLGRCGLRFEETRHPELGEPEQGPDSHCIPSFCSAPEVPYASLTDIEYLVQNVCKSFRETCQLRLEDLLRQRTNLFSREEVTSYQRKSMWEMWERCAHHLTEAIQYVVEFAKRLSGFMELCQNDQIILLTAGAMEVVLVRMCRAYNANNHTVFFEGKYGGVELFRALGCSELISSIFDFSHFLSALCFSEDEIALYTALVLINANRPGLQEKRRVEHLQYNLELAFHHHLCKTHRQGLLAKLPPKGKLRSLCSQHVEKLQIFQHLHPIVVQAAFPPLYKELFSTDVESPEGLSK
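Drosophila S2 cells stably expressing Gal4-DBD/mouse RORγ fusion under metallothionein promoter plus UAS-luciferase; compound 1 h, then 700 uM CuSO4 induction for 20 h at ambient temperature; inhibition read as reduced luminescence.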
* marks the source's active call; other numbers are inactive results; ? = inconclusive; · = no result shown; ! = a repeat was not active; [ ] = another dose, or the depositor's remark. Compounds with a hit are over-represented: about 15% of the library has one in this group of screens. Calls follow the shape of the dose curve; as a rule, active = well fitted curve in the direction sought with a large enough effect; inconclusive = small, poorly fitted or top-dose-only effect, or another doubt; inactive = no such curve, though single readings can be large; an effect the other way counts as inactive or inconclusive. % is scaled to controls: 0 for no effect and ±100 for the full control effect; potency is read from the fitted curve at half-maximal effect.

SMILES | 12-LOX inh | TDP1 cell noCPT | VP16 counter | ELG1 DNA repair | TDP1 cell CPT | RORg inh
O=C(Oc1ccccc1)N1CCC2(CC1)CCN(c1ccccc1)CC2 | ? | 18µM* | -18% | · | ? | 45%
N#C/C(=N\Nc1ccc(S(=O)(=O)N2CCCCC2)cc1)C(N)=S | 50µM* | ? | -22% | ? | ? | ?
CCC(=O)Oc1cc(C(C)(C)C)cc2cc(-c3nc(-c4ccc(OC)cc4OC)no3)c(=O)oc12 | 0% | 16µM* | · | · | ? | ·
Cc1ccc(-c2nc(Cn3nnc(-c4ccccc4)n3)co2)c(C)c1 | 4% | · | · | · | · | ·
O=C(CSc1nnc(-c2ccncc2)o1)Nc1ccc2c(c1)OCO2 | -3% | · | · | · | · | ·
c1cc(SSc2ccncc2)ccn1 | 6.3µM* | 16µM* | -14% | 3% | ? | -25%
COc1ccc(-c2nc(Cn3c(SCc4ccc(C)cc4)nc4cccnc43)c(C)o2)cc1OC | 3% | ? | · | · | 5.2µM* | ·
CC(CCc1ccco1)NC(=O)c1ccc(Cl)c(S(=O)(=O)NC2CC2)c1 (centres undefined) | -22% | · | · | · | · | ·
CC(NC(=O)C12CC3CC(C1)CC(n1cncn1)(C3)C2)C12CC3CC(CC(C3)C1)C2 (centres undefined) | -23% | 8.2µM* | -15% | -11% | 10µM* | -12%
Cc1ccc(COC(=O)c2[nH]c3c(c2C)C(=O)CC(c2ccc(Cl)cc2)C3)cc1 (centres undefined) | -8% | 9.2µM* | · | · | 12µM* | ·
Cc1ccc(C)c(NC(=O)c2nc(S(=O)(=O)Cc3ccc(F)cc3)ncc2Cl)c1 | 7% | 2.1µM* | · | · | 1.5µM* | ·
NS(=O)(=O)c1ccc(CNc2nc(-c3cccnc3)nc3ccccc23)cc1 | -10% | 15µM* | 0% | ? | ? | 7%
COc1cc(OC)c(NC(=O)CCc2nc(C3=CCN(Cc4cccc(Cl)c4)CC3)no2)cc1Cl | -25% | 8.2µM* | · | · | 23µM* | ·
Cc1cccc(CNC(=O)c2ccc(NC(=O)N3CCSc4ncccc43)cc2)c1 | -12% | -35% | · | · | -7% | ·
COC(=O)CSc1cccc2c1C(=O)CC2c1ccccc1 (centres undefined) | 2% | -6% | 12% | 7% | 6% | 2%
C=C/C(C)=C/CC1C(=C)CCC2C(C)(C(=O)O)CCCC12C (centres undefined) | -19% | 4% | -3% | -3% | 5% | 14%
CC1(C(=O)Nc2ccccc2)Cc2c(-c3cccc(C(F)(F)F)c3)ccnc2O1 (centres undefined) | -4% | ? | · | · | ? | ·
CC(=O)[C@H]1CCC2C3CC=C4C[C@@H](OS(=O)(=O)O)CC[C@]4(C)C3CC[C@@]21C (some centres undefined) | 27% | · | · | · | · | ·
CCc1noc(C)c1C(=O)OC(C)C(=O)c1c[nH]c2ccccc12 (centres undefined) | -10% | · | · | · | · | ·
COc1ccc(NS(=O)(=O)c2ccc3c(c2)[C@H]2C=CC[C@H]2[C@@H](c2ccc(C(=O)O)cc2)N3)cc1 | 28µM*! | ? | 6% | ? | ? | 12%
Cc1cccc(/C=N/Nc2cc(N3CCOCC3)nc(N3CCOCC3)n2)c1 | 0% | 16µM* | ? | 7.3µM* | 3.3µM* | 39%
Cc1nc2ccccc2c(=O)n1/N=C/c1cn[nH]c1-c1ccccc1 | 2% | 15µM* | -8% | ? | ? | ?
COC(=O)COc1ccc(-c2nn(C)c(=O)c3ccccc23)cc1 | -9%[57.4 µM] | -19% | -3% | 1% | -3% | 0%
O=C(CCC(=O)N(CC(=O)NC1CCCC1)c1ccccc1F)Nc1nccs1 | -2% | -16% | 5% | 0% | -9% | 13µM*
Nc1ccccc1SC(CC(=O)c1ccccc1)c1ccccc1 (centres undefined) | · | 13µM* | · | · | ? | ·
SMILES | 12-LOX inh | TDP1 cell noCPT | VP16 counter | ELG1 DNA repair | TDP1 cell CPT | RORg inh
CCOc1ccccc1NC(=O)C1CCN(S(=O)(=O)c2c(C)noc2/C=C/c2ccco2)CC1 | ? | 18µM* | · | · | ? | ·
CCS(=O)(=O)N1CCC(F)(c2nc(-c3ccccc3)no2)CC1 | 16% | · | · | · | · | ·
CSc1nnc(NC(=O)c2nc(S(=O)(=O)Cc3cccc(C)c3)ncc2Cl)s1 | -4% | 8.2µM* | 18µM* | -49% | 8.2µM* | ?
COc1ccc(CNC(=O)c2ccc3c(c2)CCN3S(=O)(=O)c2ccc(Cl)cc2)cc1 | -16% | 16µM* | · | · | ? | ·
CCOC(=O)C1CCC(CN(Cc2ccc(Cl)cc2)S(=O)(=O)c2cccc(Cl)c2C)CC1 (centres undefined) | -17% | 18µM* | · | · | 23µM* | ·
CCCn1c(O)c(N=NC(=O)c2cccnc2)c2cc(Br)ccc21 | 7% | ? | -2% | 0% | 16µM* | -1%
O=C(Nc1ccccc1)C1=C[C@@H](c2ccc3c(c2)OCO3)C[C@@H](OCCCCO)O1 | -19% | -13% | · | · | -23% | ·
COC(=O)c1ccc(/C=C/c2ccc3cccc(OC(C)=O)c3n2)cc1 | -27% | 21µM* | 3.5µM* | ? | 18µM* | 5.6µM*
Clc1ccc(C(c2ccccc2)N2CCN(c3ccccn3)CC2)cc1 (centres undefined) | -6% | 18µM* | 12% | ? | ? | -22%
O=C(Nc1c(NCc2ccccc2)c2ccccc2oc1=O)c1ccccc1Cl | -66% | · | · | · | · | ·
CCOC(=O)Oc1c(OC)cc(C(=O)O[C@@H]2C[C@@H]3CN4CCc5c([nH]c6cc(OC)ccc56)[C@H]4C[C@@H]3[C@H](C(=O)OC)[C@H]2OC)cc1OC | ? | 13µM* | · | ? | 23µM* | ·
Cc1cc(NC(=O)C(=O)c2c[nH]c3ccccc23)no1 | 9% | · | · | · | · | ·
COC(=O)c1ccc(CN(C)CC2CC2)cc1 | 20% | · | · | · | · | ·
COc1ccc(C[C@@H]2NC(=O)[C@@H]3C[C@@H](NC(=O)Nc4cccc(SC)c4)CCN3C2=O)cc1 | 14% | · | · | · | · | ·
CSc1ccc(CN2CCC2(C)C(=O)NCc2cccc(C(F)(F)F)c2)cc1 (centres undefined) | -1% | ? | · | · | ? | ·

Screening results: PubChem BioAssay, National Center for Advancing Translational Sciences (NCATS)
